# Reference: PubChem BioAssay (NCATS)
# Records with an inconclusive call do not appear. The source made the active and inactive calls. Unless noted, calls follow the shape of the dose curve; as a rule, active = well fitted curve in the direction sought with a large enough effect; inconclusive = small, poorly fitted or top-dose-only effect, or another doubt; inactive = no such curve, though single readings can be large; an effect the other way counts as inactive or inconclusive.
# Key:
# [1] = molecular target: Muscarinic acetylcholine receptor M1 (Rattus norvegicus) (UniProt P08482); test: qHTS Assay for Antagonists of Acetylcholine Muscarinic M1 Receptor: Kinetic Measurement of Intracellular Calcium Response (AID 943); also: potency is read from the fitted curve at half-maximal effect; nearly all actives have a fitted effect of over 75% in size
# Sequence of Muscarinic acetylcholine receptor M1 (Rattus norvegicus) (P08482 whole entry, looked up): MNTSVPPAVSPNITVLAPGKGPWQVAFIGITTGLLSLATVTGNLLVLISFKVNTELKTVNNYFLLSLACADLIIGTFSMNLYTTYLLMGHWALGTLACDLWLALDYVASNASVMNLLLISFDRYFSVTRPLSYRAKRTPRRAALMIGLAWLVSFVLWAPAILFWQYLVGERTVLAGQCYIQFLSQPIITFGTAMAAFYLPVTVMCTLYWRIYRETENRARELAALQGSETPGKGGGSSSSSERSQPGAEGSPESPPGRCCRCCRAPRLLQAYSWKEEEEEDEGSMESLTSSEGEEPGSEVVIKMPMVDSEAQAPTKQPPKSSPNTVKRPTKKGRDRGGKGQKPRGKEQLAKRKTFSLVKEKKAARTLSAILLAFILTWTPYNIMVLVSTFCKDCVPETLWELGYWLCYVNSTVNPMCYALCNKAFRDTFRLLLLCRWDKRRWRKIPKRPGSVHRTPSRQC
# Method in brief: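 Quantitative HTS in CHO-M1 (rat receptor) cells: 10 min compound exposure ahead of 100 nM carbachol, Fluo-4 fluorescence followed 4 min, value expressed as peak-to-basal ratio.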
# [2] = S16 Schwann cell PMP22 intronic element beta-lactamase assay (AID 624044; calls by dose curve; also: nearly all actives have a fitted effect of over 15% in size)
# Method in brief: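 Beta-lactamase reporter under a PMP22 intronic regulatory element in stable S16 rat Schwann cells; 24 h compound exposure. 460 nm blue signal normalized between DMSO (0%) and potassium clavulanate, with 535 nm FRET tracking viability; curves classed by r2 and response.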
# ATS189 = test: qHTS profiling for inhibitors of Plasmodium falciparum proliferation (AID 504749); also: potency is read from the fitted curve at half-maximal effect; nearly all actives have a fitted effect of over 60% in size; settings: P. falciparum in erythrocytes, SYBR Green DNA, 72 h; series mostly up to 28.7 µM
# Method in brief: (§1)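 SYBR Green fluorescence (ex 485 nm, em 535 nm) reports parasite DNA after 72 h compound exposure of infected red cells at 0.3% parasitemia, 2.5% hematocrit; signal normalized to 0.29 uM artemisinin and vehicle wells.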
# CP191 = test: as above; settings: P. falciparum in erythrocytes, SYBR Green DNA, 72 h; series mostly up to 28.7 µM
# Method in brief: as §1
# DIV14 = test: as above; settings: P. falciparum in erythrocytes, SYBR Green DNA, 72 h; series mostly up to 28.7 µM
# Method in brief: as §1
# P93_24 = test: as above; settings: P. falciparum in erythrocytes, SYBR Green DNA, 72 h; series mostly up to 28.7 µM
# Method in brief: as §1
# TAB165 = test: as above; settings: P. falciparum in erythrocytes, SYBR Green DNA, 72 h; series mostly up to 28.7 µM
# Method in brief: as §1
# [3] = molecular target: 3',5'-cyclic-AMP phosphodiesterase 4B (Homo sapiens) (UniProt Q07343); test: qHTS Assay for Inhibitors of PDE-IV (AID 607; active = well fitted activation curve with a large enough effect in the main read-out, with a control signal flat, not every such curve was filed as active)
# Sequence of 3',5'-cyclic-AMP phosphodiesterase 4B (Homo sapiens) (Q07343 whole entry, looked up): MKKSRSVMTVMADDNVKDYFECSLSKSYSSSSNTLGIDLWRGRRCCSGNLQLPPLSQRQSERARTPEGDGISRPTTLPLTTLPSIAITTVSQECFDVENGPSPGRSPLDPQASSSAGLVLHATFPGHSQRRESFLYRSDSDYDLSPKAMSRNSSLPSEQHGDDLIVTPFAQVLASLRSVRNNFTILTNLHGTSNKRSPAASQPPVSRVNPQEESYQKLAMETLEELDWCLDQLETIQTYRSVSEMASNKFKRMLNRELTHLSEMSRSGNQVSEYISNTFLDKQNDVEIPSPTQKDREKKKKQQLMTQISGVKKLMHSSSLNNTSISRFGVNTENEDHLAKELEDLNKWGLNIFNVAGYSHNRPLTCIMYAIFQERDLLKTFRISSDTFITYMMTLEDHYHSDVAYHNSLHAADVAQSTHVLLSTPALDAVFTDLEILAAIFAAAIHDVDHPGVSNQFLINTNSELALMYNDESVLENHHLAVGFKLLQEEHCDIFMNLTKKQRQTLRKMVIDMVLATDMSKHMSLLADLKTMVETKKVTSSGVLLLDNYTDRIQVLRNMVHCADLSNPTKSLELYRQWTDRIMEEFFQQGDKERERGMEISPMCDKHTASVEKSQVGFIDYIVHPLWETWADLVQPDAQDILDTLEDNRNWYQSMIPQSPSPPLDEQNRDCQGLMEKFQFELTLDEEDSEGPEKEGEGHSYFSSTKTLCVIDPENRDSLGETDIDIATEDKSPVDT
# Method in brief: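 Cell-based read-out of cAMP via a modified cyclic nucleotide-gated channel and membrane potential dye (535/590 nm) in HEK293 cells expressing PDE4 endogenously. Compounds tested up to 22.9 uM final; 100 uM RO 20-1724 reference.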
# [4] = molecular target: Cytochrome P450 2D6 (Homo sapiens) (UniProt P10635); test: qHTS Assay for Inhibitors and Substrates of Cytochrome P450 2D6 (AID 891); also: potency is read from the fitted curve at half-maximal effect; nearly all actives have a fitted effect of over 60% in size
# Sequence of Cytochrome P450 2D6 (Homo sapiens) (P10635 whole entry, looked up): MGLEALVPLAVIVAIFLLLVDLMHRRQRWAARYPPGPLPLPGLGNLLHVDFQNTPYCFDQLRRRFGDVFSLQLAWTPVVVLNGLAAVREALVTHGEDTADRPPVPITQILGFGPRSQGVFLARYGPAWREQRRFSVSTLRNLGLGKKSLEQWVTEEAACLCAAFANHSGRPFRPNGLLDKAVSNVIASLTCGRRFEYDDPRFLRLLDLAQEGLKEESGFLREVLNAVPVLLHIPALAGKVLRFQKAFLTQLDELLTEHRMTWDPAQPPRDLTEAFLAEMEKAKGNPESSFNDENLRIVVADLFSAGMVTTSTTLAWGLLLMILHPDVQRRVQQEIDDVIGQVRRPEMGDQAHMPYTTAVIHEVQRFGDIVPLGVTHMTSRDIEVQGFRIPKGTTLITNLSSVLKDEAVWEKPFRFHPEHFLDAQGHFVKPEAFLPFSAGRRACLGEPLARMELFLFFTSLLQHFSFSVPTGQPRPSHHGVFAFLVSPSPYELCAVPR
# Method in brief: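 Luminescent read-out of luciferin formed by 5 nM human CYP2D6 demethylating 30 uM Luciferin-ME EGE (Km level) over 60 min at room temperature after NADPH regeneration addition. Data normalized to full inhibition by 1.43 uM quinidine.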
# [5] = molecular target: Rap guanine nucleotide exchange factor 3 (Homo sapiens) (UniProt O95398); test: Confirmatory qHTS for antagonist of cAMP-regulated guanine nucleotide exchange factor 3 (EPAC1) (AID 1645880); also: nearly all actives have a fitted effect of over 55% in size
# Sequence of Rap guanine nucleotide exchange factor 3 (Homo sapiens) (O95398 whole entry, looked up): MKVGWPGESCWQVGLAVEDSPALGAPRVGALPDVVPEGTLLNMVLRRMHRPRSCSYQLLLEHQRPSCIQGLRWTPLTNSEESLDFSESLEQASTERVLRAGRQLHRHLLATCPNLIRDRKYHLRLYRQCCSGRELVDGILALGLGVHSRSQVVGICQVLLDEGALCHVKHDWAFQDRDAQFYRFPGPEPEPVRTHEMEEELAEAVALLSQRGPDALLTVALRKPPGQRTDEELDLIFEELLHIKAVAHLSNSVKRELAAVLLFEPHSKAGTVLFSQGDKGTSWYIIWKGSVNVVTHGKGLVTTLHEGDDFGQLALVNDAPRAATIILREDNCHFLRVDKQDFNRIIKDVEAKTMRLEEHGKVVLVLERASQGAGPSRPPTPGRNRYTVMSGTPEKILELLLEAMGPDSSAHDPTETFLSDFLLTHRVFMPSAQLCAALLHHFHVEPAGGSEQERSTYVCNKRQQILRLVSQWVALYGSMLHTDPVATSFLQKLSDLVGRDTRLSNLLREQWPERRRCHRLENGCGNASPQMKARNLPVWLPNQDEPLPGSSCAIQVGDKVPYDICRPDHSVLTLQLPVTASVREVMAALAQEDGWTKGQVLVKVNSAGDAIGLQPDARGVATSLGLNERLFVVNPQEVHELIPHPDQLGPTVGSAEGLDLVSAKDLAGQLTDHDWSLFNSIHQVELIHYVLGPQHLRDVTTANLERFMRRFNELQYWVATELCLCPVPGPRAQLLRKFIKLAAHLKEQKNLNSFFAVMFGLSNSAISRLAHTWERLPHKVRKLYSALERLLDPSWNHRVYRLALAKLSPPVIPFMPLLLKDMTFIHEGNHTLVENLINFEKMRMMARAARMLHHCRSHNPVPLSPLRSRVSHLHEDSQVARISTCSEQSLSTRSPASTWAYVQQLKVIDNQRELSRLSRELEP
# Method in brief: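 Released BODIPY-GDP fluoresces less than Rap1-bound BODIPY-GDP; the signal is followed at 480/540 nm at 5-min intervals over 30 min, after 5 min at room temperature. Reactions contain 100 nM EPAC1, 250 nM RAP1B-BODIPY-GDP and 50 uM GDP; results are normalized to ATA and DMSO.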
structure (smiles),measurement,setting,value
CN1CCN(CCC=C2c3ccccc3Sc3ccc(S(=O)(=O)N(C)C)cc32)CC1,Potency,[1],14.1 µM (active)
same,Potency,[2],inactive
same,Potency,ATS189,8.91 µM (active)
same,Potency,CP191,12.6 µM (active)
same,Potency,DIV14,8.49 µM (active)
same,Potency,P93_24,12.6 µM (active)
same,Potency,TAB165,8.91 µM (active)
COc1cc(/C=C(\C#N)C(N)=O)cc(CSc2nc3ccccc3s2)c1O,Potency,[3],inactive
same,Potency,[4],0.0251 µM (active)
C#C[C@]1(OC(C)=O)CC[C@H]2[C@@H]3CCC4=CC(=O)CC[C@@H]4[C@H]3CC[C@@]21C,Potency,[5],inactive
